Test results: the supplement of paper PMC10849652
Targets with a hit are over-represented here; the source holds about 7,900 in all. About 0.6% of all pairs of compound and target were hits.

Tests used:
Test in all cases: log2 fold change, soluble protein after heating vs DMSO (PISA); higher = thermal stabilisation; K562 cells, 10 uM, 30 min; active = over 0.2 and 3.5 SD of the protein, either way, in both replicates (recomputed)
[1] = compound: Cc1ccc(NC(=O)c2ccc(CN3CC[C@H](N(C)C)C3)c(C(F)(F)F)c2)cc1Nc1nccc(-c2cncnc2)n1 [bafetinib]
Outline: (§1)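 K562 cells (2×10^6 cells/mL) were treated with 10 μM compound for 30 min, and aliquots were heated for 3 min over 48°C-58°C. Pooled aliquots were extracted in PBS with 0.5% NP-40 at 4°C, and the supernatant after 21,000xg for 90 min was measured by TMTpro 16plex LC-MS/MS with channel sums equalised. Reported thermal stability, relative to control samples and from duplicates, is a log2 fold change.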

[2] = compound: Cc1cccc(CC(=O)N2CCc3c2ccc(-c2cn(C)c4ncnc(N)c24)c3F)n1
Outline: as §1

[3] = compound: Cc1cn(-c2cc(NC(=O)c3ccc(C)c(Nc4nccc(-c5cccnc5)n4)c3)cc(C(F)(F)F)c2)cn1 [nilotinib]
Outline: as §1

[4] = compound: Cc1nc(Nc2n[nH]c3c2CN(C(=O)N[C@H](CN(C)C)c2ccccc2)C3(C)C)c2sccc2n1
Outline: as §1

[5] = compound: Cc1nc(Nc2ncc(C(=O)Nc3c(C)cccc3Cl)s2)cc(N2CCN(CCO)CC2)n1 [dasatinib]
Outline: as §1

[6] = compound: Cc1ncc(-c2ccnc(Nc3ccc(S(C)(=O)=O)cc3)n2)n1C(C)C
Outline: as §1

[7] = compound: Cn1cc(-c2ccc3c(c2)CCN3C(=O)Cc2cccc(C(F)(F)F)c2)c2c(N)ncnc21
Outline: as §1

[8] = compound: Cn1cc(-c2ccc3nnc(C(F)(F)c4ccc5ncccc5c4)n3n2)cn1
Outline: as §1

[9] = compound: Cn1cncc1[C@@](N)(c1ccc(Cl)cc1)c1ccc2c(c1)c(-c1cccc(Cl)c1)cc(=O)n2C [tipifarnib]
Outline: as §1

[10] = compound: FC(F)(F)c1ccc(/C=C/c2nc(COc3ccc(CCCCn4ccnn4)cc3)co2)cc1 [mubritinib]
Outline: as §1

[11] = compound: NC(=O)Nc1cc(-c2cccc(F)c2)sc1C(=O)N[C@H]1CCCNC1
Outline: as §1

[12] = compound: NC(=O)c1cnc(N[C@@H]2CCCC[C@@H]2N)nc1Nc1cccc(-n2nccn2)c1
Outline: as §1

[13] = compound: NC1(c2ccc(-c3nc4ccn5c(=O)[nH]nc5c4cc3-c3ccccc3)cc2)CCC1
Outline: as §1

[14] = compound: NCC(=O)Nc1ccc(-n2nc(C(F)(F)F)cc2-c2ccc3c(ccc4ccccc43)c2)cc1
Outline: as §1

[15] = compound: Nc1ccccc1NC(=O)c1ccc(CNC(=O)OCc2cccnc2)cc1 [entinostat]
Outline: as §1

[16] = compound: O=C(CCCCCCC(=O)Nc1ccccc1)NO [vorinostat]
Outline: as §1

[17] = compound: O=C(CCCCCCNC(=O)c1cnc(N(c2ccccc2)c2ccccc2Cl)nc1)NO [citarinostat]
Outline: as §1

[18] = compound: O=C(O)c1ccc2c(c1)nc(Nc1cccc(Cl)c1)c1ccncc12 [silmitasertib]
Outline: as §1

[19] = compound: O=C1NC(=O)C(c2cnc3ccccn23)=C1c1cn2c3c(cc(F)cc13)CN(C(=O)N1CCCCC1)CC2
Outline: as §1

[20] = compound: c1cc(OCCN2CCCCC2)cc(-c2n[nH]c3ccc(-c4nnc[nH]4)cc23)c1
Outline: as §1

Measured: log2 fold change

CHAC2 (UniProt Q8WUX2)
inactive: [1] -0.052 | [2] -0.003 | [3] 0.078 | [4] -0.153 | [5] 0.012 | [6] 0.012 | [7] -0.004 | [8] -0.006 | [9] -0.037 | [10] 0.045 | [11] 0.022 | [12] -0.019 | [13] -0.008 | [14] -0.028 | [15] -0.017 | [16] -0.016 | [17] -0.232 | [18] 0.022 | [19] -0.03
active: [20] 0.419

CALB1 (UniProt P05937)
Chain of UniProt P05937 (P05937 whole entry, looked up): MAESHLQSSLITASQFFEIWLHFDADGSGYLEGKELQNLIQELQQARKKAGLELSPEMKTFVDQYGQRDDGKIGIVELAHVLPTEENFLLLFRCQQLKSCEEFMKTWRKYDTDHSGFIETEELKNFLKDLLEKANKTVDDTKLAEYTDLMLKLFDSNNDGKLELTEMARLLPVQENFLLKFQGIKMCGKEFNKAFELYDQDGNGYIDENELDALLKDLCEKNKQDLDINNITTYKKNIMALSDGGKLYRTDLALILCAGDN
inactive: [1] -0.076 | [2] -0.018 | [3] -0.018 | [4] 0.025 | [5] 0.014 | [6] -0.015 | [7] 0.013 | [8] 0.046 | [9] 0 | [10] 0.01 | [11] -0.029 | [12] -0.014 | [13] -0.161 | [14] -0.041 | [15] 0.022 | [16] -0.027 | [17] 0.062 | [18] 0.006 | [19] 0.016 | [20] -0.035

CDK5RAP1 (UniProt Q96SZ6)
inactive: [1] -0.052 | [2] -0.058 | [3] 0 | [4] -0.008 | [5] 0.175 | [6] -0.006 | [7] 0.044 | [8] 0.017 | [9] 0.031 | [10] -0.03 | [11] -0.107 | [12] 0.047 | [13] -0.114 | [14] 0.199 | [15] -0.008 | [16] -0.089 | [17] -0.055 | [18] 0.06 | [19] -0.023 | [20] -0.031

CD151 (UniProt P48509)
inactive: [1] 0.135 | [2] 0.015 | [3] -0.072 | [4] 0.157 | [5] 0.063 | [6] 0.019 | [7] 0.025 | [8] -0.002 | [9] -0.076 | [10] -0.092 | [11] -0.054 | [12] 0.139 | [13] 0.125 | [14] 0.024 | [15] 0.094 | [16] -0.025 | [17] -0.007 | [18] 0.031 | [19] -0.063 | [20] -0.009

CDC37L1 (UniProt Q7L3B6)
inactive: [1] -0.215 | [2] 0.027 | [3] -0.026 | [4] -0.167 | [5] -0.088 | [6] 0.022 | [7] 0.018 | [8] 0.121 | [9] 0.034 | [10] 0.172 | [11] -0.061 | [12] -0.074 | [13] 0.018 | [14] 0.033 | [15] -0.011 | [16] -0.017 | [17] -0.064 | [18] 0.07 | [19] -0.022 | [20] -0.102

CAMSAP1 isoform 3 (UniProt Q5T5Y3)
Chain of UniProt Q5T5Y3 (Q5T5Y3 whole entry, looked up): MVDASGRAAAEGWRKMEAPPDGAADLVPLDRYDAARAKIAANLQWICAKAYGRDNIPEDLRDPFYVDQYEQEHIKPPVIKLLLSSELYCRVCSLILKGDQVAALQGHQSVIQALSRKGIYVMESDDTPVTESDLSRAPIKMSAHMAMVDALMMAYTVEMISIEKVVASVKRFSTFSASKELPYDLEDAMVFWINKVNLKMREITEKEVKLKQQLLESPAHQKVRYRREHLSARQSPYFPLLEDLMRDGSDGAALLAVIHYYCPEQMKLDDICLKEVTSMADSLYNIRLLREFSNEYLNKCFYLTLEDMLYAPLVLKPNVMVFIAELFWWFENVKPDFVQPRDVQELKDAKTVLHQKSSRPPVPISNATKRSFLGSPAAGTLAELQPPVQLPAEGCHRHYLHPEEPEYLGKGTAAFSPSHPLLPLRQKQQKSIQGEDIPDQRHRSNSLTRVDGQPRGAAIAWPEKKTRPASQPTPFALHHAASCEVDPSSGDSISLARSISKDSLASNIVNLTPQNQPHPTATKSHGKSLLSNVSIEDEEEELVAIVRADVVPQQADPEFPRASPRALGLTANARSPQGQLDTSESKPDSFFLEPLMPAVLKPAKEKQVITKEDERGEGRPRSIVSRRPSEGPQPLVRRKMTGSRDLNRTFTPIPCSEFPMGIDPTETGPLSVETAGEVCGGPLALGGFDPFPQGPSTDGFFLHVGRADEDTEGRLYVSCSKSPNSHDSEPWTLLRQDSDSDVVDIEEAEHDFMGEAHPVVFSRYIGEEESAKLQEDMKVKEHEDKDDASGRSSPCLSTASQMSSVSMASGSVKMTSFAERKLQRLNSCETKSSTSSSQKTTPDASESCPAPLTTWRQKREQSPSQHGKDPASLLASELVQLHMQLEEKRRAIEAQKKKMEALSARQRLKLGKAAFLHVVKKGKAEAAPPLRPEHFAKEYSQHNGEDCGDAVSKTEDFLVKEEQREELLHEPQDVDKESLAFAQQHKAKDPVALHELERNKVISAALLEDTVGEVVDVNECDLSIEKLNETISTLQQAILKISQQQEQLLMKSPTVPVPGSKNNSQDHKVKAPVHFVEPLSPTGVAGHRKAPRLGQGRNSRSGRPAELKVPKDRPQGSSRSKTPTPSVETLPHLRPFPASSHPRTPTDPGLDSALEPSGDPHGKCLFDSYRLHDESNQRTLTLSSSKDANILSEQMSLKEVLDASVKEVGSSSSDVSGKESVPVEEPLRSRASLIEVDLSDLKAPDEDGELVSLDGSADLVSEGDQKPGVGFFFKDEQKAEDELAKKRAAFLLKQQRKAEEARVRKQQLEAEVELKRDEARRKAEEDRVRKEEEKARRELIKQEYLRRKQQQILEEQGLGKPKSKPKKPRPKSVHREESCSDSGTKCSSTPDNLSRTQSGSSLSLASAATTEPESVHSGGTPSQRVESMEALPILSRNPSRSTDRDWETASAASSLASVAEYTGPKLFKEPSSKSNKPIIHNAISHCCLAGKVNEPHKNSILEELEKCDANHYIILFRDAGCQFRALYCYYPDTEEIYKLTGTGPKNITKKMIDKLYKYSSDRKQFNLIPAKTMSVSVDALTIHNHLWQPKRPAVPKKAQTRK
inactive: [1] -0.019 | [2] -0.05 | [3] 0.043 | [4] -0.061 | [5] -0.144 | [6] -0.055 | [7] 0.091 | [8] -0.021 | [9] -0.132 | [10] -0.005 | [11] 0.124 | [12] -0.048 | [13] -0.172 | [15] -0.29 | [16] -0.078 | [17] 0.045 | [18] 0.064 | [19] -0.028 | [20] -0.013
active: [14] -0.466

CLPX (UniProt O76031)
Chain of UniProt O76031 (O76031 whole entry, looked up): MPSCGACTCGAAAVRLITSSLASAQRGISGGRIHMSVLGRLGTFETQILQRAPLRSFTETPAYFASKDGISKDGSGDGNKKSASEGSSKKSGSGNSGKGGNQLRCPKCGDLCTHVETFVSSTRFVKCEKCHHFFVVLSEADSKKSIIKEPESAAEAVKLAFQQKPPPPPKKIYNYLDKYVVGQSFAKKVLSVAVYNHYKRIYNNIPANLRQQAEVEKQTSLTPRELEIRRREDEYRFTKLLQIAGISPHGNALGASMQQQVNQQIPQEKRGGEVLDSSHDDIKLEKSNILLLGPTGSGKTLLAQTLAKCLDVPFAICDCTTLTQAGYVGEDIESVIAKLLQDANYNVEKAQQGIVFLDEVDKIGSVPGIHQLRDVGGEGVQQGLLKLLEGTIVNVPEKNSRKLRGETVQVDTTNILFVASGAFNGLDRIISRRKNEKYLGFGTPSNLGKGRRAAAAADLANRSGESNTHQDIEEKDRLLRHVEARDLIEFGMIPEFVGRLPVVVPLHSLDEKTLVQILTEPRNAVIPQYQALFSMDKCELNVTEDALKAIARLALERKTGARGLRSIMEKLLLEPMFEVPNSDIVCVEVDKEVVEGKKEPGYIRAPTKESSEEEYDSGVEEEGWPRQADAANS
inactive: [1] 0.008 | [2] -0.074 | [3] -0.006 | [4] 0.042 | [5] 0.006 | [6] -0.019 | [7] -0.012 | [8] 0.032 | [9] 0.052 | [10] -0.048 | [11] 0.01 | [12] 0.011 | [13] -0.031 | [14] -0.01 | [15] -0.019 | [16] 0.007 | [17] 0.011 | [18] 0.022 | [19] 0.058 | [20] -0.05

CNDP2 (UniProt Q96KP4)
inactive: [1] -0.03 | [2] 0.006 | [3] 0.045 | [4] -0.015 | [5] -0.031 | [6] -0.041 | [7] 0.066 | [8] 0.032 | [9] -0.067 | [10] 0.101 | [11] -0.013 | [12] -0.035 | [13] -0.052 | [14] 0.01 | [15] -0.015 | [16] -0.015 | [17] 0.023 | [18] -0.065 | [19] -0.005 | [20] 0.001

CD81 (UniProt P60033)
Chain of UniProt P60033 (P60033 whole entry, looked up): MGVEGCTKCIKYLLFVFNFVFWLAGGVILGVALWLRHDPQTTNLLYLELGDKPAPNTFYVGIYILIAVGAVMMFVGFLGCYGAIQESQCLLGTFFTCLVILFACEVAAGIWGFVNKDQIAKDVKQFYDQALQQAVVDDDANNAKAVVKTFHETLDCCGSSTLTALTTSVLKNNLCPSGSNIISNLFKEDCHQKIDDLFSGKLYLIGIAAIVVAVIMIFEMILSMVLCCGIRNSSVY
inactive: [1] 0.089 | [2] -0.026 | [3] 0.051 | [4] 0.016 | [5] 0.079 | [6] -0.015 | [7] 0.108 | [8] 0.131 | [9] 0.041 | [10] 0.05 | [11] -0.051 | [12] 0.222 | [13] 0.21 | [14] 0.231 | [15] -0.028 | [16] -0.074 | [17] 0.065 | [18] 0.052 | [19] 0.066 | [20] -0.166

CNOT7 (UniProt Q9UIV1)
inactive: [1] 0.059 | [2] -0.037 | [3] -0.077 | [4] -0.057 | [5] -0.255 | [6] 0.002 | [7] -0.034 | [8] -0.051 | [9] -0.075 | [10] 0.014 | [11] -0.053 | [12] 0.039 | [13] 0 | [14] 0.028 | [15] 0.091 | [16] 0.152 | [17] -0.12 | [18] 0.12 | [19] 0.032 | [20] -0.089

CKB (UniProt P12277)
Chain of UniProt P12277 (P12277 whole entry, looked up): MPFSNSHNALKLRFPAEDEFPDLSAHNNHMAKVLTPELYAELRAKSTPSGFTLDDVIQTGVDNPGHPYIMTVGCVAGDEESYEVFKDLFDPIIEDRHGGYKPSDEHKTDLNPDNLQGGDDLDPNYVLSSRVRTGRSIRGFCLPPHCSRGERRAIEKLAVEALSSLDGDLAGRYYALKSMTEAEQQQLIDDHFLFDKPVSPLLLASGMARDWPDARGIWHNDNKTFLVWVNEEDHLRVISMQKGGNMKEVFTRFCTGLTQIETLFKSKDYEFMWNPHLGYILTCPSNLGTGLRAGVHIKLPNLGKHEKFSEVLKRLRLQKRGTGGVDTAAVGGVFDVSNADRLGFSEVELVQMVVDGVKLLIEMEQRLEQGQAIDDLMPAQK
inactive: [1] 0.02 | [2] 0.02 | [3] 0.051 | [4] 0.037 | [5] -0.142 | [6] -0.008 | [7] 0.081 | [8] 0.01 | [9] -0.057 | [10] 0.062 | [11] -0.035 | [12] -0.02 | [13] -0.117 | [14] -0.033 | [15] -0.001 | [16] -0.023 | [17] -0.046 | [18] -0.117 | [19] -0.04 | [20] -0.018

CLCN7 (UniProt P51798)
Chain of UniProt P51798 (P51798 whole entry, looked up): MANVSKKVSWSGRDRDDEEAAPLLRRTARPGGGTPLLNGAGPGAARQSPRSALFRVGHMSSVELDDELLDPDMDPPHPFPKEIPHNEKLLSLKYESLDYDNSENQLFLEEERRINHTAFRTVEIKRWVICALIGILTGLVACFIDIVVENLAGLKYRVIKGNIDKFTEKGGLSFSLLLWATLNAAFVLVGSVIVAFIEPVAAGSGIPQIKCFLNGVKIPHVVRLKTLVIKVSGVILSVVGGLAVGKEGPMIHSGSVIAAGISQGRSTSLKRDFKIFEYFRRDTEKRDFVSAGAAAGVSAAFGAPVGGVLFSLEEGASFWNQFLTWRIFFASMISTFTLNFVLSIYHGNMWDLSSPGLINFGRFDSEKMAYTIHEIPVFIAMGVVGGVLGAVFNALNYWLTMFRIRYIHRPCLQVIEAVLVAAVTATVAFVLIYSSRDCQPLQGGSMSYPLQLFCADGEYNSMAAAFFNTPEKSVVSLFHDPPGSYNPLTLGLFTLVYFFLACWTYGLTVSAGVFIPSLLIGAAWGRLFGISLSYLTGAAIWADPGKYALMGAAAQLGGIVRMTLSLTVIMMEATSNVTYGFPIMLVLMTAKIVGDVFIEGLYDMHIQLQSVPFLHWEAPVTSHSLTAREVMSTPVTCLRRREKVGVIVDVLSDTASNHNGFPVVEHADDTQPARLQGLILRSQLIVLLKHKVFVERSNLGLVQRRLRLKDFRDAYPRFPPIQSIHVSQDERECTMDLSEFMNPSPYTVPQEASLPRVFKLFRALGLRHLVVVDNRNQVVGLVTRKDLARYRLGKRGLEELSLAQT
active: [13] -0.674
inactive: [1] -0.24 | [2] 0.083 | [3] -0.035 | [4] -0.012 | [5] -0.091 | [6] -0.111 | [7] 0.011 | [8] 0.049 | [9] 0.038 | [10] -0.02 | [11] -0.009 | [12] -0.162 | [14] -0.048 | [15] 0.07 | [16] 0.054 | [17] 0.107 | [18] 0.036 | [19] 0.021 | [20] -0.078

CERS2 (UniProt Q96G23)
inactive: [1] -0.177 | [2] 0.064 | [3] -0.128 | [4] -0.015 | [5] -0.113 | [6] 0.028 | [7] -0.034 | [8] 0.028 | [9] -0.074 | [10] -0.03 | [11] -0.015 | [12] 0 | [13] -0.103 | [14] -0.019 | [15] 0.04 | [16] 0.057 | [17] 0.035 | [18] -0.018 | [19] 0.027 | [20] -0.087

CES2 isoform 4 (UniProt O00748)
Chain of UniProt O00748 (O00748 whole entry, looked up): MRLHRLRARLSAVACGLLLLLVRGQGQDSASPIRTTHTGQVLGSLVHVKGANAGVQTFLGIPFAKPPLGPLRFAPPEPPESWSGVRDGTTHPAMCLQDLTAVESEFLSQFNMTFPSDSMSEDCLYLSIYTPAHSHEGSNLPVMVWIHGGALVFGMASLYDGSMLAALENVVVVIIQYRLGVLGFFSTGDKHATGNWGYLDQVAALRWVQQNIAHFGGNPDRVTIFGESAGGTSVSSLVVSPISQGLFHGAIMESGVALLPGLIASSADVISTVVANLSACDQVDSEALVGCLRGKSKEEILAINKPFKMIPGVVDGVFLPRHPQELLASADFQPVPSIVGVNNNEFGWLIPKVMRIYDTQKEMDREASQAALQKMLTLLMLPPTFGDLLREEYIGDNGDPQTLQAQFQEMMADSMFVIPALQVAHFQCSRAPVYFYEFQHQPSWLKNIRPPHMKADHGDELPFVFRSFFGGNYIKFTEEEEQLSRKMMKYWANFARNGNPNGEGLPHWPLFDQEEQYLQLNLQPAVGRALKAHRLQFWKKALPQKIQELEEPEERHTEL
active: [7] 0.489
inactive: [1] -0.006 | [2] -0.104 | [3] 0.274 | [4] -0.045 | [5] 0.119 | [6] -0.036 | [8] 0.166 | [9] 0.28 | [10] 0.111 | [11] 0.116 | [12] 0.017 | [13] -0.051 | [14] 0.095 | [15] -0.083 | [16] -0.017 | [17] -0.083 | [18] 0.076 | [19] 0.027 | [20] -0.016

CHAMP1 (UniProt Q96JM3)
inactive: [1] -0.134 | [2] 0.049 | [3] 0 | [4] -0.132 | [5] -0.092 | [6] -0.123 | [7] 0.026 | [8] 0.067 | [9] 0.014 | [10] 0.056 | [11] -0.034 | [12] -0.136 | [13] 0.007 | [14] -0.031 | [15] 0.001 | [16] 0.137 | [17] -0.007 | [18] -0.02 | [19] -0.051 | [20] -0.078

CPSF6 isoform 2 (UniProt Q16630)
Chain of UniProt Q16630 (Q16630 whole entry, looked up): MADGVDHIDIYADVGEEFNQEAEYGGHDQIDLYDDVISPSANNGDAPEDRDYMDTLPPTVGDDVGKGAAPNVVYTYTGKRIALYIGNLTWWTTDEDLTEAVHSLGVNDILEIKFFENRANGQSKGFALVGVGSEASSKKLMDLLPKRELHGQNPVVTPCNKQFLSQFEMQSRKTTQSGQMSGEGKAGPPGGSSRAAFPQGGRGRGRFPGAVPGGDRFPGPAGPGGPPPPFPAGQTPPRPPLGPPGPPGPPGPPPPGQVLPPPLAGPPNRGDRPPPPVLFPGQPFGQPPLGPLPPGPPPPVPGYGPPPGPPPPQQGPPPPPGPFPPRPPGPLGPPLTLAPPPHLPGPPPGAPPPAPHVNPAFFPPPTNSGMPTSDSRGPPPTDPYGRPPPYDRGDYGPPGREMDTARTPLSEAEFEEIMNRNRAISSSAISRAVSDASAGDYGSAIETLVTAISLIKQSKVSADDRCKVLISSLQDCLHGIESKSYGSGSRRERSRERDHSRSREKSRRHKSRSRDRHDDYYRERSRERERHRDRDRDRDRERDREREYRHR
inactive: [1] 0.079 | [2] -0.136 | [3] 0.06 | [5] 0.009 | [6] 0.014 | [7] 0.039 | [8] -0.008 | [9] 0.031 | [10] 0.006 | [11] -0.027 | [12] -0.037 | [13] -0.01 | [14] 0.029 | [15] -0.008 | [16] -0.007 | [17] 0.004 | [19] -0.003 | [20] -0.179
active: [4] -1.43 | [18] -0.225
